Laboratory results reported in PubChem BioAssay AID1159580 (chemical genetic matrix, 2015).
Screen size: about 5,500 compounds; about 2,000 (36%) were called active. Not shown: some 18% with an inconclusive outcome. Cut-off read from the data, not from the text of the source: active = normalized growth mostly below about 0.91 (no sharp cut-off); inconclusive = no clear call, values can overlap the other calls; inactive = mostly above about 0.92. Some of the results follow.

Assay: chemical genetic growth profiling, strain panel (AID 1159580);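 note: tested at 20 µM; growth read once vehicle control cultures reached saturation at 30 °C; 1 = growth at the plate median or of vehicle wells; lower values mean less growth of the strain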
Details: growth OD

Measured: normalized growth

CCCc1nc2c(C)cc(-c3nc4ccccc4n3C)cc2n1Cc1ccc(-c2ccccc2C(=O)O)cc1
active: S. cerevisiae deletion strains, locus YKL085W, strain MDH1 (second series), active compounds read low 1.08 [resistant] | S. cerevisiae deletion strains, locus YKL085W, strain MDH1, active compounds read low 1.08 [resistant]
inactive: S. cerevisiae deletion strains, locus YJR043C, strain POL32, active compounds read low 0.991 | S. cerevisiae deletion strains, locus YJR066W, strain TOR1, active compounds read low 0.952 | S. cerevisiae deletion strains, locus YKL068W, active compounds read low 1.01 | S. cerevisiae deletion strains, locus YKL160W, strain elf1, active compounds read low 1.03 | S. cerevisiae deletion strains, locus YKL190W, strain CNB1, active compounds read low 1 | S. cerevisiae deletion strains, locus YKR001C, strain vps1, active compounds read low 1.02 | S. cerevisiae deletion strains, locus YKR026C, strain gcn3, active compounds read low 1.02 | S. cerevisiae deletion strains, locus YKR091W, strain srl3, active compounds read low 1.01 | S. cerevisiae deletion strains, locus YLL001W, strain dnm1, active compounds read low 1.01 | S. cerevisiae deletion strains, locus YLL026W, active compounds read low 1 | S. cerevisiae deletion strains, locus YLL041C, strain sdh2, active compounds read low 1.01 | S. cerevisiae deletion strains, locus YLR027C, strain aat2, active compounds read low 1 | S. cerevisiae deletion strains, locus YLR039C, strain RIC1, active compounds read low 0.975 | S. cerevisiae deletion strains, locus YLR058C, strain SHM2, active compounds read low 1 | S. cerevisiae deletion strains, locus YLR102C, strain apc9, active compounds read low 1 | S. cerevisiae deletion strains, locus YLR113W, strain HOG1, active compounds read low 1 | S. cerevisiae deletion strains, locus YLR221C, strain rsa3, active compounds read low 0.994 | S. cerevisiae deletion strains, locus YLR258W, strain gsy2, active compounds read low 1.01 | S. cerevisiae deletion strains, locus YLR262C, strain YPT6 (second series), active compounds read low 0.975 | S. cerevisiae deletion strains, locus YLR262C, strain YPT6, active compounds read low 0.998 | S. cerevisiae deletion strains, locus YLR268W, strain sec22, active compounds read low 1 | S. cerevisiae deletion strains, locus YLR320W, strain mms22, active compounds read low 0.983 | S. cerevisiae deletion strains, locus YLR330W, strain CHS5, active compounds read low 1 | S. cerevisiae deletion strains, locus YLR342W, strain FKS1 (second series), active compounds read low 1 | S. cerevisiae deletion strains, locus YLR342W, strain FKS1, active compounds read low 1 | S. cerevisiae deletion strains, locus YLR357W, strain rsc2, active compounds read low 1.03 | S. cerevisiae deletion strains, locus YLR370C, strain arc18, active compounds read low 1.01 | S. cerevisiae deletion strains, locus YLR371W, strain rom2, active compounds read low 1 | S. cerevisiae deletion strains, locus YLR384C, strain iki3, active compounds read low 1.03 | S. cerevisiae deletion strains, locus YLR418C, strain cdc73, active compounds read low 1 | S. cerevisiae deletion strains, locus YML016C, strain PPZ1, active compounds read low 0.997 | S. cerevisiae deletion strains, locus YML032C, strain rad52, active compounds read low 1 | S. cerevisiae deletion strains, locus YML120C, strain ndi1, active compounds read low 1 | S. cerevisiae deletion strains, locus YML124C, strain tub3, active compounds read low 0.998 | S. cerevisiae deletion strains, locus YMR058W, strain fet3, active compounds read low 1.01 | S. cerevisiae deletion strains, locus YMR078C, strain ctf18, active compounds read low 1.02 | S. cerevisiae deletion strains, locus YMR125W, strain sto1, active compounds read low 0.99 | S. cerevisiae deletion strains, locus YMR129W, active compounds read low 1.01 | S. cerevisiae deletion strains, locus YMR205C, strain PFK2, active compounds read low 1 | S. cerevisiae deletion strains, locus YMR223W, strain ubp8, active compounds read low 1.03 | S. cerevisiae deletion strains, locus YMR231W, strain pep5, active compounds read low 1.02 | S. cerevisiae deletion strains, locus YMR263W, strain SAP30, active compounds read low 0.994 | S. cerevisiae deletion strains, locus YMR307W, strain GAS1, active compounds read low 0.995 | S. cerevisiae deletion strains, locus YNL067W, strain RPL9B, active compounds read low 0.992 | S. cerevisiae deletion strains, locus YNL071W, strain lat1, active compounds read low 1.01 | S. cerevisiae deletion strains, locus YNL128W, strain TEP1, active compounds read low 1.01 | S. cerevisiae deletion strains, locus YNL183C, strain NPR1, active compounds read low 0.969 | S. cerevisiae deletion strains, locus YNL209W, strain ssb2, active compounds read low 1 | S. cerevisiae deletion strains, locus YNL233W, strain BNI4, active compounds read low 0.985 | S. cerevisiae deletion strains, locus YNL248C, strain rpa49, active compounds read low 1.02 | S. cerevisiae deletion strains, locus YNL250W, strain rad50, active compounds read low 1.03 | S. cerevisiae deletion strains, locus YNL271C, strain bni1, active compounds read low 1.02 | S. cerevisiae deletion strains, locus YNL298W, strain CLA4, active compounds read low 1.02 | S. cerevisiae deletion strains, locus YNL307C, strain MCK1, active compounds read low 1.01 | S. cerevisiae deletion strains, locus YNL322C, strain KRE1 (second series), active compounds read low 0.976 | S. cerevisiae deletion strains, locus YNR049C, strain mso1, active compounds read low 1.02 | S. cerevisiae deletion strains, locus YNR052C, strain pop2, active compounds read low 1.01 | S. cerevisiae deletion strains, locus YOL006C, strain TOP1, active compounds read low 0.995 | S. cerevisiae deletion strains, locus YOL012C, strain htz1 0.863 | S. cerevisiae deletion strains, locus YOL147C, strain pex11, active compounds read low 1.01 | S. cerevisiae deletion strains, locus YOR001W, strain rrp6, active compounds read low 0.99 | S. cerevisiae deletion strains, locus YOR061W, strain CKA2, active compounds read low 0.996 | S. cerevisiae deletion strains, locus YOR069W, strain VPS5, active compounds read low 1.01 | S. cerevisiae deletion strains, locus YOR070C, strain gyp1, active compounds read low 1.01 | S. cerevisiae deletion strains, locus YOR080W, strain dia2, active compounds read low 1.01 | S. cerevisiae deletion strains, locus YOR083W, strain WHI5, active compounds read low 1.01 | S. cerevisiae deletion strains, locus YOR106W, strain vam3, active compounds read low 1.03 | S. cerevisiae deletion strains, locus YOR136W, strain idh2, active compounds read low 1.01 | S. cerevisiae deletion strains, locus YOR144C, strain elg1, active compounds read low 1.01 | S. cerevisiae deletion strains, locus YOR184W, strain ser1, active compounds read low 0.999 | S. cerevisiae deletion strains, locus YOR231W, strain MKK1, active compounds read low 0.998 | S. cerevisiae deletion strains, locus YOR265W, strain rbl2, active compounds read low 1.01 | S. cerevisiae deletion strains, locus YOR270C, strain vph1, active compounds read low 0.954 | S. cerevisiae deletion strains, locus YOR290C, strain snf2, active compounds read low 1.01 | S. cerevisiae deletion strains, locus YOR316C, strain cot1, active compounds read low 0.999 | S. cerevisiae deletion strains, locus YPL051W, strain arl3, active compounds read low 1.01 | S. cerevisiae deletion strains, locus YPL055C, strain LGE1, active compounds read low 0.974 | S. cerevisiae deletion strains, locus YPL078C, strain atp4, active compounds read low 1.01 | S. cerevisiae deletion strains, locus YPL106C, strain sse1, active compounds read low 0.996 | S. cerevisiae deletion strains, locus YPL240C, strain hsp82, active compounds read low 1.01 | S. cerevisiae deletion strains, locus YPL256C, strain CLN2, active compounds read low 0.969 | S. cerevisiae deletion strains, locus YPR119W, strain clb2, active compounds read low 1 | S. cerevisiae deletion strains, locus YPR141C, strain kar3, active compounds read low 1.01 | S. cerevisiae deletion strains, locus YPR163C, strain tif3, active compounds read low 0.997 | S. cerevisiae deletion strains, locus YPR167C, strain met16, active compounds read low 1.01 | S. cerevisiae deletion strains, strain wtn01, active compounds read low 1.05 | S. cerevisiae strains, strain wild type, active compounds read low 1
